# Screening data from PubChem BioAssay.
# Only some compounds are listed: those with a hit (about 15% of all), similar ones and a draw of the others.
# SARS PLpro yeast = qHTS of Yeast-based Assay for SARS-CoV PLP; S. cerevisiae expressing SARS-CoV PLpro, growth rescue; Potency, µM (doses to about 32.9 µM), actives largely listed as activators; 330,000 compounds, 0.19% hits; calls by dose curve; note: nearly all actives have a fitted effect of over 55% in size
# Pf growth 48h = Primary qHTS for delayed death inhibitors of the malarial parasite plastid, 48 hour incubation. P. falciparum luciferase growth in erythrocytes, 48 h. Potency, µM (titrated, usually from 28.7 µM), actives largely listed as inhibitors. 310,000 compounds, 5.9% hits
#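 Luciferase-expressing P. falciparum in infected erythrocytes (2% hematocrit, 0.1% parasitemia final) in RPMI 1640/0.5% Albumax were exposed to compound for 48 hours at 37 C, 5% CO2; growth read as luminescence.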
# HCV inh = qHTS Assay for Inhibitors of Hepatitis C Virus (HCV); Huh7.5.1 HCVcc-Cre infection, luciferase reporter, 44 h; Potency, µM (series often up to 41.8 µM), actives largely listed as inhibitors; 340,000 compounds, 3.4% hits; AID 651820, 2012
#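 Whole-lifecycle infectious HCVcc-Cre system; cells 1,000/well, compound then virus (~0.5 moi) added 4 h after plating, 44 h culture. Luciferase read 15 sec following 15 min substrate incubation, room temp.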
# Pf growth 96h = Primary qHTS for delayed death inhibitors of the malarial parasite plastid, 96 hour incubation. 320,000 compounds, 6.9% hits. P. falciparum luciferase reporter growth, 96 h. Potency, µM (highest dose often 28.7 µM), actives largely listed as inhibitors
#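 Parasite growth measured via integrated firefly luciferase reporter in P. falciparum. Infected erythrocytes at 2% hematocrit, 0.05% parasitemia final were treated 96 hours at 37 C under 5% CO2, and luminescence was read.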
# Sm TGR inh = qHTS Assay for the Inhibitors of Schistosoma Mansoni Peroxiredoxins; Schistosoma mansoni thioredoxin glutathione reductase (TGR), Q962Y6; purified TGR, DTNB reduction, TNB absorbance 405 nm; Potency, µM (highest dose often 114 µM), actives largely listed as inhibitors; 360,000 compounds, 3% hits; AID 485364, 2010; note: nearly all actives have a fitted effect of over 60% in size
#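 Kinetic colorimetric format: TGR-catalysed, NADPH-driven DTNB reduction monitored via TNB absorbance. Enzyme dispensed at 20 nM; compound exposure 15 min at room temperature before reaction start.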
# HCMV inh = qHTS Assay for inhibitors of the human cytomegalovirus (HCMV); HFF cells, HCMV-luciferase reporter, 72 h; stronger effect = lower value; activity change, negative = inhibition, % at 57.5 µM; 410,000 compounds, 4.5% hits; AID 1259415, 2018; in the data active = activity change below about -60%; inconclusive = no clear call, values can overlap the other calls; inactive = above about -39%
#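 Compounds were evaluated in HFFs infected with an HCMV luciferase reporter virus (MOI 1 PFU/cell). Luciferase in lysates collected 72 h post infection served as the replication measure.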
# Hits are given with their value; 0 = inactive; ? = inconclusive; - = no result given; ! = repeats disagree; [ ] = remark or other dose. Unless noted, calls come from the whole dose curve; as a rule, active = well fitted curve in the direction sought with a large enough effect; inconclusive = small, poorly fitted or top-dose-only effect, or another doubt; inactive = no such curve, though single readings can be large; an effect the other way counts as inactive or inconclusive.
SMILES,SARS PLpro yeast,Pf growth 48h,HCV inh,Pf growth 96h,Sm TGR inh,HCMV inh
Cc1ccc(NC(=S)Nc2ccc(Cl)c(Cl)c2)c(OC(F)F)c1,0,?,?,4.1µM,0,-75
CC(C)c1nn2c(=O)cc(COC(=O)CNC(=O)c3ccccc3)nc2s1,-,-,-,-,0,0
O=[N+]([O-])c1c(Nc2ccccc2O)cc(N2CCOCC2)c2nonc12,0,0,?,0,0,?
CCN=C1NC(c2ccc(F)cc2)C(C(=O)OC)=C(C)N1Cc1cccc(C(F)(F)F)c1 (configuration not stated),-,-,-,-,-,0
COc1ccc(NS(=O)(=O)c2cc(NC(=O)COc3ccc(OC)cc3)ccc2N2CCOCC2)cc1,0,-,?,-,-,0
COC(=O)CN(C#N)c1nc(NCc2ccccc2)nc(OC)n1,0,9.3µM,0,?,0,0
COc1cccc(C(=O)NCCS(=O)(=O)NCc2ccco2)c1,0,0,0,0,?,-68.1
COc1ccc(NC(=O)c2nnn(CC(=O)Nc3ccc4c(c3)OCO4)c2N)c(OC)c1,0,0,0,0,0,0
O=C1C(=O)N2C(=C1C(=O)N1CCCCCC1)c1ccccc1CC21CCCC1,0,0,0,0,0,-66.1
COc1ccc(OC)c(NC(=O)c2ccc(CSc3nnc(C)s3)cc2)c1,0,?,0,0,0,0
COc1ccc2c(c1)c1c(c(=O)n(CCc3ccccc3)c(=O)n1Cc1cccc(F)c1)n2C,-,-,-,-,0,0
COc1ccccc1NC(=O)CSc1nnc(NC(=O)Nc2ccc(C)cc2)s1,-,-,-,-,0,-86
CCN(CC)C(=O)c1sc(NC(=O)c2ccc(C)c([N+](=O)[O-])c2)c(C#N)c1C,0,0,0,0,0,0
O=C1c2cccc3cc([N+](=O)[O-])cc(c23)C(=O)N1/N=C/c1ccc(O)cc1O,0,11.7µM,?,?,?,-78.5
CCc1ccc(C(=O)NN(C(=O)c2ccc(CC)cc2)C(C)(C)C)cc1,0,0,0,?,0,0
O=C(Cn1cc(SCc2ccccc2Cl)c2ccccc21)N1CCCCCC1,-,-,-,-,0,0
O=C(N/N=C/c1ccc([N+](=O)[O-])o1)c1ccccc1-n1cccc1,0,?,?,?,?,?
CCCCNC(=O)c1ccccc1Cl,0,-,0,?,0,-107
CCOC(=O)C1(Cc2ccccc2)CCN(Cc2cccc3c2OCO3)CC1,0,?,0,?,-,?
COc1ccc2c(c1)nc(SCC(O)c1ccccc1)n2C (configuration not stated),0,0,0,0,-,?
CCOc1ccc(NC(=S)NC(=O)c2ccco2)cc1,0,0,0,0,13µM,0
COc1ccc(/C=C2\N=C3CCCCCN3C2=O)cc1OC,0,0,0,0,0,0
COCCOc1ccc(C(F)(F)F)cc1NC(=O)COC(=O)c1cc[n+]([O-])cc1,0,?,0,0,0,0
CC(C)Cc1ccc(C(C)C(N)=NCCc2ccccc2)cc1 (configuration not stated),0,?,?,?,0,-86.7
O=C(NCc1ccncn1)[C@H]1[C@H](CO)[C@H]2Cn3c(cccc3=O)[C@@H]1N2CC1CC1,-,-,-,-,-,0
SMILES,SARS PLpro yeast,Pf growth 48h,HCV inh,Pf growth 96h,Sm TGR inh,HCMV inh
COc1ccc(OC)c(/C=N/N=C2\SCC(=O)N2Cc2ccco2)c1,0,0,?,0,0,0
Cc1cccc([C@@H]2[C@@H]3C(=O)N(Cc4ccccc4)C(=O)[C@@H]3[C@]3(C)C(=O)N(c4cccc(F)c4)C(=O)N23)c1,0,10µM,0,?,0,0
CCCCCc1cc(=O)oc2c(C(CCN3CCCCC3)c3cc(OC)c(OC)c(OC)c3)c(OC)cc(OC)c12 (configuration not stated),0,5.2µM,?,2.3µM,0,0
Cc1cc(C(=O)CN2C(=O)NC(c3ccccc3)(c3ccccc3)C2=O)c(C)n1Cc1ccccc1,0,?,0,8.28µM,0,0
Cc1cc(Nc2ccc(C)c(C)c2)n2nc(C)nc2n1,0,0.74µM,0,?,0,0
COC(=O)c1cc2oc(C)cc2n1CC(=O)Nc1ccc(C)cc1C,-,-,-,-,0,0
Cc1ccccc1OCC(=O)NCCc1nc2ccccc2[nH]1,0,0,0,0,0,0
O=C(CCN1C(=O)COc2ccccc21)N1CCN(c2ccccn2)CC1,0,0,0,0,0,-73
CCC(C)NS(=O)(=O)c1cc2c3c(c1)CCN3C(=O)CC2 (configuration not stated),0,0,0,0,0,0
Cc1ccc(NC(=O)c2cn3c4c(ccc(Cl)c4c2=O)OC(C)C3)c(C)c1 (configuration not stated),-,-,-,-,0,0
CCc1nnc(SCC(=O)Nc2ccc3c(c2)OCO3)o1,0,0,0,0,0,?
CC1CCCN(c2nc3nonc3nc2N2CCCC(C)C2)C1 (configuration not stated),0,10µM,0,0,0,0
COc1ccc(C(=O)O/N=C(\N)c2ccccn2)c(OC)c1,0,0,?,0,0,-74.9
COc1ccccc1NC(=O)CSC1CC(=O)N(c2ccc3c(c2)OCO3)C1=O (configuration not stated),0,0,0,0,13µM,0
NC1=NC(=O)/C(=C/c2cn(Cc3ccccc3)c3ccccc23)S1,0,2.1µM,?,?,0,?
O=C(Nc1cccc(F)c1)[C@H](CSCc1ccccc1)N1Cc2ccccc2C1=O,-,-,-,-,0,0
COc1ccccc1NC(=O)CN1CCN(C2c3ccccc3-c3ccccc32)CC1,?,13µM,0,0,0,0
O=C(NCc1cccnc1)c1ccc(COc2ccccc2Cl)cc1,0,0,?,0[5.75 µM],0,-73
Cc1ccsc1/C=C1\C(=O)NC(=S)N(C)C1=O,0,0,0,0,25µM,-102
CC(=O)Nc1cc(-c2cccc(C(=O)NCCN(C)C)c2)cn2c(-c3cccc(C(F)(F)F)c3)cnc12,-,-,-,-,-,-100
Cn1c(SCC(=O)Nc2ccc3[nH]c(=O)[nH]c3c2)nnc1-c1ccc(F)cc1,0,0,0,0,0,0
COc1ccccc1-c1cc2c(Nc3cccc(S(C)(=O)=O)c3)nccc2[nH]1,-,-,-,-,-,0
Fc1ccc(NC(=S)Nc2ccccc2OC(F)F)cc1Cl,0,?,?,?,0,?
CN(C)c1ccc(-c2ccnc3c2CC(C)(C(=O)NCc2ccc(F)c(F)c2)O3)cc1 (configuration not stated),-,-,-,-,-,0
CCOC(=O)/C(=C/C=C1\Sc2cc(C)c(C)cc2N1CC)C(C)=O,0,?,11µM,0,45µM,-69
